Source: PubChem BioAssay AID1159580 (chemical genetic matrix, 2015)
Hit rate of the full screen: of about 5,500 compounds, about 2,000 (36%) were called active. About 18% were inconclusive and are not listed. Rule as the data show it: active = normalized growth mostly below about 0.91 (no sharp cut-off); inconclusive = no clear call, values can overlap the other calls; inactive = mostly above about 0.92. This is one part of the list.

Experiment: chemical genetic growth profiling, strain panel (AID 1159580);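 also: tested at 20 µM; growth read once vehicle control cultures reached saturation at 30 °C; 1 = growth at the plate median or of vehicle wells; lower values mean less growth of the strain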
Conditions: growth OD

Measured: normalized growth

COc1ccc(-c2cc(=O)c3c(O)cc(O[C@@H]4O[C@H](CO[C@H]5O[C@H](C)[C@@H](O)[C@H](O)[C@@H]5O)[C@@H](O)[C@H](O)[C@H]4O)cc3o2)cc1O
inactive: S. cerevisiae deletion strains, locus YKL009W, strain mrt4, active compounds read low 0.981 | S. cerevisiae deletion strains, locus YKL068W, active compounds read low 0.973 | S. cerevisiae deletion strains, locus YKL085W, strain MDH1 (second series), active compounds read low 0.991 | S. cerevisiae deletion strains, locus YKL085W, strain MDH1, active compounds read low 0.991 | S. cerevisiae deletion strains, locus YKL160W, strain elf1, active compounds read low 1 | S. cerevisiae deletion strains, locus YKL190W, strain CNB1, active compounds read low 0.994 | S. cerevisiae deletion strains, locus YKR001C, strain vps1, active compounds read low 1.02 | S. cerevisiae deletion strains, locus YKR026C, strain gcn3, active compounds read low 1.01 | S. cerevisiae deletion strains, locus YKR091W, strain srl3, active compounds read low 1.02 | S. cerevisiae deletion strains, locus YLL001W, strain dnm1, active compounds read low 1 | S. cerevisiae deletion strains, locus YLL026W, active compounds read low 1.01 | S. cerevisiae deletion strains, locus YLL041C, strain sdh2, active compounds read low 1.01 | S. cerevisiae deletion strains, locus YLR027C, strain aat2, active compounds read low 1.01 | S. cerevisiae deletion strains, locus YLR039C, strain RIC1, active compounds read low 0.954 | S. cerevisiae deletion strains, locus YLR058C, strain SHM2, active compounds read low 0.986 | S. cerevisiae deletion strains, locus YLR102C, strain apc9, active compounds read low 0.996 | S. cerevisiae deletion strains, locus YLR113W, strain HOG1, active compounds read low 1.03 | S. cerevisiae deletion strains, locus YLR221C, strain rsa3, active compounds read low 1.01 | S. cerevisiae deletion strains, locus YLR258W, strain gsy2, active compounds read low 1.03 | S. cerevisiae deletion strains, locus YLR262C, strain YPT6 (second series), active compounds read low 1.03 | S. cerevisiae deletion strains, locus YLR262C, strain YPT6, active compounds read low 0.949 | S. cerevisiae deletion strains, locus YLR268W, strain sec22, active compounds read low 1 | S. cerevisiae deletion strains, locus YLR320W, strain mms22, active compounds read low 1.03 | S. cerevisiae deletion strains, locus YLR330W, strain CHS5, active compounds read low 0.981 | S. cerevisiae deletion strains, locus YLR342W, strain FKS1 (second series), active compounds read low 1.01 | S. cerevisiae deletion strains, locus YLR342W, strain FKS1, active compounds read low 1.03 | S. cerevisiae deletion strains, locus YLR357W, strain rsc2, active compounds read low 1.03 | S. cerevisiae deletion strains, locus YLR370C, strain arc18, active compounds read low 1.01 | S. cerevisiae deletion strains, locus YLR371W, strain rom2, active compounds read low 0.999 | S. cerevisiae deletion strains, locus YLR384C, strain iki3, active compounds read low 1.03 | S. cerevisiae deletion strains, locus YLR418C, strain cdc73, active compounds read low 0.979 | S. cerevisiae deletion strains, locus YML016C, strain PPZ1, active compounds read low 0.994 | S. cerevisiae deletion strains, locus YML032C, strain rad52, active compounds read low 1.02 | S. cerevisiae deletion strains, locus YML120C, strain ndi1, active compounds read low 1.01 | S. cerevisiae deletion strains, locus YML124C, strain tub3, active compounds read low 1 | S. cerevisiae deletion strains, locus YMR058W, strain fet3, active compounds read low 1.01 | S. cerevisiae deletion strains, locus YMR078C, strain ctf18, active compounds read low 0.993 | S. cerevisiae deletion strains, locus YMR125W, strain sto1, active compounds read low 1.03 | S. cerevisiae deletion strains, locus YMR129W, active compounds read low 1 | S. cerevisiae deletion strains, locus YMR205C, strain PFK2, active compounds read low 1.03 | S. cerevisiae deletion strains, locus YMR223W, strain ubp8, active compounds read low 0.989 | S. cerevisiae deletion strains, locus YMR231W, strain pep5, active compounds read low 1.02 | S. cerevisiae deletion strains, locus YMR307W, strain GAS1, active compounds read low 1.07 | S. cerevisiae deletion strains, locus YNL067W, strain RPL9B, active compounds read low 1.04 | S. cerevisiae deletion strains, locus YNL071W, strain lat1, active compounds read low 1.03 | S. cerevisiae deletion strains, locus YNL128W, strain TEP1, active compounds read low 1.01 | S. cerevisiae deletion strains, locus YNL183C, strain NPR1, active compounds read low 0.989 | S. cerevisiae deletion strains, locus YNL209W, strain ssb2, active compounds read low 1.01 | S. cerevisiae deletion strains, locus YNL233W, strain BNI4, active compounds read low 1.01 | S. cerevisiae deletion strains, locus YNL248C, strain rpa49, active compounds read low 1 | S. cerevisiae deletion strains, locus YNL250W, strain rad50, active compounds read low 1 | S. cerevisiae deletion strains, locus YNL271C, strain bni1, active compounds read low 0.999 | S. cerevisiae deletion strains, locus YNL298W, strain CLA4, active compounds read low 0.985 | S. cerevisiae deletion strains, locus YNL307C, strain MCK1, active compounds read low 1 | S. cerevisiae deletion strains, locus YNL322C, strain KRE1 (second series), active compounds read low 1.02 | S. cerevisiae deletion strains, locus YNL322C, strain KRE1, active compounds read low 1 | S. cerevisiae deletion strains, locus YNR049C, strain mso1, active compounds read low 1.01 | S. cerevisiae deletion strains, locus YNR052C, strain pop2, active compounds read low 1 | S. cerevisiae deletion strains, locus YOL006C, strain TOP1, active compounds read low 1.08 | S. cerevisiae deletion strains, locus YOL012C, strain htz1 1.47 | S. cerevisiae deletion strains, locus YOL147C, strain pex11, active compounds read low 0.974 | S. cerevisiae deletion strains, locus YOR001W, strain rrp6, active compounds read low 1.03 | S. cerevisiae deletion strains, locus YOR061W, strain CKA2, active compounds read low 0.993 | S. cerevisiae deletion strains, locus YOR069W, strain VPS5, active compounds read low 0.987 | S. cerevisiae deletion strains, locus YOR070C, strain gyp1, active compounds read low 1.02 | S. cerevisiae deletion strains, locus YOR080W, strain dia2, active compounds read low 1.03 | S. cerevisiae deletion strains, locus YOR083W, strain WHI5, active compounds read low 0.992 | S. cerevisiae deletion strains, locus YOR106W, strain vam3, active compounds read low 0.983 | S. cerevisiae deletion strains, locus YOR136W, strain idh2, active compounds read low 1.01 | S. cerevisiae deletion strains, locus YOR144C, strain elg1, active compounds read low 1 | S. cerevisiae deletion strains, locus YOR184W, strain ser1, active compounds read low 1.01 | S. cerevisiae deletion strains, locus YOR231W, strain MKK1, active compounds read low 1 | S. cerevisiae deletion strains, locus YOR265W, strain rbl2, active compounds read low 1.02 | S. cerevisiae deletion strains, locus YOR270C, strain vph1, active compounds read low 0.983 | S. cerevisiae deletion strains, locus YOR290C, strain snf2, active compounds read low 1.02 | S. cerevisiae deletion strains, locus YOR316C, strain cot1, active compounds read low 0.997 | S. cerevisiae deletion strains, locus YPL051W, strain arl3, active compounds read low 1.01 | S. cerevisiae deletion strains, locus YPL055C, strain LGE1, active compounds read low 1.07 | S. cerevisiae deletion strains, locus YPL078C, strain atp4, active compounds read low 0.998 | S. cerevisiae deletion strains, locus YPL106C, strain sse1, active compounds read low 1.05 | S. cerevisiae deletion strains, locus YPL240C, strain hsp82, active compounds read low 1.03 | S. cerevisiae deletion strains, locus YPL241C, strain CIN2, active compounds read low 0.986 | S. cerevisiae deletion strains, locus YPL256C, strain CLN2, active compounds read low 0.987 | S. cerevisiae deletion strains, locus YPR119W, strain clb2, active compounds read low 1 | S. cerevisiae deletion strains, locus YPR141C, strain kar3, active compounds read low 0.972 | S. cerevisiae deletion strains, locus YPR163C, strain tif3, active compounds read low 0.992 | S. cerevisiae deletion strains, locus YPR167C, strain met16, active compounds read low 1.01 | S. cerevisiae deletion strains, strain wtn01, active compounds read low 0.997 | S. cerevisiae strains, strain wild type, active compounds read low 1
